Screening results deposited in PubChem BioAssay by National Center for Advancing Translational Sciences (NCATS).
Hits are enriched below; roughly 3% of the tested compounds scored in any of these assays.
SKOV3 invasion = ovarian cancer metastasis inhibition, 3D TME model; SKOV3ip1-GFP adhesion/invasion on 3D omental model, fluorescence; Potency, µM (titrated, usually from 45.8 µM), inactives show at the top dose activity change, negative = inhibition, usual class: inhibitors; 46,000 compounds, 0.1% hits; AID 1963576;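 note: potency is the fitted concentration of half-maximal effect; plate controls were DMSO wells for no effect and tomatine positive control wells for full effect; nearly all actives have a fitted effect of over 65% in size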
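qHTS, 4-pt dose (0.36-46 umol/L); SKOV3ip1-GFP, 1,200 cells/well, no FBS; primary omental fibroblast/mesothelial co-culture 48 h pre-grown; 2 h RT + 16 h 37 C; PBS wash, 4% PFA; GFP count 488/509 nm.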
p53null 39C kill = p53 null cell cytotoxicity, nonpermissive temperature; H1299 p53-null (neo) cells, 39C, ATPlite viability, 24 h; Potency, µM (series often up to 46.1 µM), for inactives: top-dose activity, negative = cell killing, actives largely listed as cytotoxic; 55,000 compounds, 0.97% hits;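 note: potency is the fitted concentration of half-maximal effect; 0% = DMSO only and -100% = full killing by 100 µM tamoxifen; nearly all actives have a fitted effect of over 50% in size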
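Concentration-response (up to 46 uM) was run for 24 h at the nonpermissive 39C on H1299-p53A138V or H1299-neo cells. ATP content was measured with ATPlite luminescence. AC50 values were Hill-modeled after normalizing between DMSO and 100 uM tamoxifen killing.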
mTORC1 inh = reduces mTORC1 signaling in Tsc2 and p53 null MEF cells. Tsc2-/- p53-/- MEF, phospho-rpS6 immunofluorescence/PI, 24 h. Potency, µM (series often up to 38.3 µM), for the others: top-dose activity change, negative = inhibition, most hits filed as inhibitors. 44,000 compounds, 0.78% hits;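 note: potency is the fitted concentration of half-maximal effect; plate controls were DMSO for no effect and rapamycin for full effect; nearly all actives have a fitted effect of over 50% in size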
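Immunofluorescence of rpS6 phosphorylation in Tsc2-/-, p53-/- MEFs after 24 h compound exposure, normalized to propidium iodide signal. Activity is expressed as % positive cells, thresholded with 7.5 nM rapamycin.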
S16 F2sN tox = toxic to S16 Pmp22-F2sN Schwann cells | S16 Pmp22-F2sN Schwann cells viability, CellTiter-Glo, 24 h | Potency, µM (series often up to 57.5 µM), for the others: at the highest dose activity change, negative = cytotoxicity, most hits filed as cytotoxic | 43,000 compounds, 0.48% hits; note: potency is the fitted concentration of half-maximal effect; % is set by controls: 0 for no effect and ±100 for the full control effect; nearly all actives have a fitted effect of over 65% in size
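Rat S16 Schwann reporter line, 24 h treatment with library compounds delivered at 23 nL per well. Cell viability by CellTiter-Glo luminescence.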
PMP22 txn prim = PMP22 gene transcription modulation. 43,000 compounds, 2% hits. Potency, µM (doses to about 57.5 µM), for the others: at the highest dose activity change, negative = inhibition, usual class: inhibitors. S16 Pmp22-F2sN Schwann cells, FLuc/NLuc coincidence luminescence, 24 h; active = clear falling dose curves in both reporters; inconclusive = both reporters move, but less clearly or upward; inactive = either reporter flat; the % is the NLuc reporter signal; note: potency is the fitted concentration of half-maximal effect; % is set by controls: 0 for no effect and ±100 for the full control effect
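Luminescent read-out of sequential FLuc and NLuc signals from a reporter embedded in the Pmp22 3' UTR of S16 Schwann cells, taken after 24 h compound exposure at 37C; compounds reducing both signals score as inhibitors of expression.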
p53null 32C tox = selectivity test: cytotoxicity in p53 null cells, permissive temperature; H1299-neo p53 null cells, ATP luminescence, 24 h, 32C; Potency, µM (series often up to 46.1 µM), for the others: top-dose activity change, negative = cytotoxicity, most hits filed as cytotoxic; 55,000 compounds, 0.62% hits;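 note: potency is the fitted concentration of half-maximal effect; 0% = DMSO only and -100% = full killing by 100 µM tamoxifen; nearly all actives have a fitted effect of over 55% in size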
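Overnight 37C seeding (600 cells/well) of H1299-neo preceded a 24 hr, 32C exposure to compounds up to 46 uM. ATP levels, read by luminescence after 20 min at RT, indicated surviving cells.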
NLuc saturating = NanoLuc enzyme inhibition artifact for PMP22 screen; AID 1508638; Potency, µM (series often up to 57.5 µM), for inactives: at the highest dose activity change, negative = inhibition, usual class: inhibitors; shares compounds with PMP22 txn prim; Secreted NLuc enzyme (filtered S16 cell medium), Nano-Glo luminescence; 690 compounds, 4% hits; note: potency is the fitted concentration of half-maximal effect; % is set by controls: 0 for no effect and ±100 for the full control effect
NLuc Km ctr = inhibits NanoLuc under Km conditions, PMP22 counter-screen; shares compounds with PMP22 txn prim; secreted NLuc enzyme, coelenterazine luminescence, Km conditions; Potency, µM (titrated, usually from 57.5 µM), for inactives: at the highest dose activity change, negative = inhibition, hits mostly inhibitors; 690 compounds, 5% hits; note: potency is the fitted concentration of half-maximal effect; % is set by controls: 0 for no effect and ±100 for the full control effect
FLuc counter = counter-screen for PMP22 expression modulators: firefly luciferase inhibition; purified P. pyralis FLuc, luminescence, 10 min; shares compounds with PMP22 txn prim; Potency, µM (doses to about 57.5 µM), for the others: at the highest dose activity, negative = inhibition, usual class: inhibitors; 690 tested, under 10 active; note: % of control where 0% means no effect
Target sequence (P08659 whole entry, looked up): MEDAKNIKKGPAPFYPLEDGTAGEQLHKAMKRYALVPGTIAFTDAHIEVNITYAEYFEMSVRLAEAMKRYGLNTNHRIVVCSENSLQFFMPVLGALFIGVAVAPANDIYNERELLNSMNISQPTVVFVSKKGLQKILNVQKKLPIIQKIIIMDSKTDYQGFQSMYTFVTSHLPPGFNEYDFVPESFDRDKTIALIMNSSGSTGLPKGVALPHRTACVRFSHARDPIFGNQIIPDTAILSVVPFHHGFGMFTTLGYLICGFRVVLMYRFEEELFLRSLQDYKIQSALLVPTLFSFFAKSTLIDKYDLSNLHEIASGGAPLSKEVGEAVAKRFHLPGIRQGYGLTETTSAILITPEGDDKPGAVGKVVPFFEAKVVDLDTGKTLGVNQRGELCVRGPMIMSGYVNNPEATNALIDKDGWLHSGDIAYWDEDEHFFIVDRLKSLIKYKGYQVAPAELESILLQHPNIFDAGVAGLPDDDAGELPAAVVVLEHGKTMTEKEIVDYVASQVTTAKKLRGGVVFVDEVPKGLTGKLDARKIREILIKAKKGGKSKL
S16 F2sN tox cnf = confirmation of cytotoxicity in S16 Pmp22-F2sN Schwann cells (luciferase reporters placed in the Pmp22 gene). S16 Schwann cells viability, CellTiter-Glo ATP luminescence, 24 h. 690 compounds, 7% hits. shares compounds with PMP22 txn prim. AID 1508641. Potency, µM (top dose mostly 57.5 µM), for the others: at the top dose activity change, negative = viability loss, actives largely listed as cytotoxic; note: potency is the fitted concentration of half-maximal effect; % is set by controls: 0 for no effect and ±100 for the full control effect
PMP22 txn conf = PMP22 transcription modulation, confirmatory. shares compounds with PMP22 txn prim. S16 Schwann cells Pmp22-F2sN, dual luciferase, 24 h. Potency, µM (doses to about 57.5 µM), for the others: top-dose activity change, negative = inhibition, hits mostly inhibitors. 690 compounds, 22% hits; active = clear falling dose curves in both reporters; inconclusive = both reporters move, but less clearly or upward; inactive = either reporter flat; the % is the FLuc reporter signal; note: potency is the fitted concentration of half-maximal effect
The depositor's hits bear a star; [ ] = remark or other dose. Unless noted, calls come from the whole dose curve; as a rule, active = well fitted curve in the direction sought with a large enough effect; inconclusive = small, poorly fitted or top-dose-only effect, or another doubt; inactive = no such curve, though single readings can be large; an effect the other way counts as inactive or inconclusive.

How did CC(C)c1noc(N2CCC(COc3ccc(-c4ccc(S(C)(=O)=O)cc4)nc3)CC2)n1 do in these assays?
SKOV3 invasion: -12%

What do the screens show for `COc1ccc2c(Oc3ccc(NC(=O)c4c(C)n(CC(C)(C)O)n(-c5ccccc5)c4=O)nc3)ccnc2c1`?
SKOV3 invasion: -11%

Results for C=CCOc1c(Br)cc(CNc2ccc(NC(=O)C(C)C)cc2)cc1OCC ?
p53null 32C tox: -24%

How did COc1cccc(CNC(=O)Nc2ccc3c(c2)N(C)C(=O)c2ccccc2S3)c1 do in these assays?
SKOV3 invasion: 16%; p53null 39C kill: -3%; mTORC1 inh: -10%; S16 F2sN tox: inconclusive; PMP22 txn prim: 18µM*; p53null 32C tox: -6%; NLuc saturating: inconclusive; NLuc Km ctr: inconclusive; FLuc counter: -16%; S16 F2sN tox cnf: -2%; PMP22 txn conf: inconclusive

What do the screens show for `O=C(Nc1cccc(Cl)c1)c1cc(-c2ccc3c(c2)OCCO3)on1`?
SKOV3 invasion: -4%; p53null 39C kill: inconclusive; mTORC1 inh: -15%; S16 F2sN tox: -2%; PMP22 txn prim: -16%; p53null 32C tox: inconclusive

How did COC1CCC(N(C(=O)C2CCC(C)CC2)c2cc(C3=CCCCC3)sc2C(=O)O)CC1 (stereo not given) do in these assays?
SKOV3 invasion: -18%

How did O=C(CCCCCCC(=O)Nc1ccc([C@H]2O[C@@H](CSc3nc(-c4ccccc4)c(-c4ccccc4)o3)C[C@@H](c3ccc(CO)cc3)O2)cc1)NO do in these assays?
SKOV3 invasion: -15%
